Screening results deposited in PubChem BioAssay by National Center for Advancing Translational Sciences (NCATS).
SMN2 splice enh: qHTS Assay for Enhancers of SMN2 Splice Variant Expression. HEK293 SMN2-luciferase splicing reporter, luminescence, 30-36 h. Potency, µM (top dose mostly 46.1 µM), inactives show at the top dose activity change, positive = activation, actives largely listed as activators. 210,000 tested, 2.8% active; note: % of control where 0% means no effect; nearly all actives have a fitted effect of over 55% in size
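HEK293 cells carry an SMN2 minigene-luciferase reporter in which exon 7 inclusion puts luciferase in frame. Cells were seeded at 2000 cells/well, attached for 10-12 hours, then exposed to compounds for 30-36 hours at 37C before ONE-Glo luminescence.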
ELG1 genotox: qHTS screen for small molecules that induce genotoxicity in human embryonic kidney (HEK293T) cells expressing luciferase-tagged ELG1; Potency, µM (doses to about 46 µM), for the others: top-dose activity change, positive = activation, hits mostly activators; HEK293T ELG1-luciferase reporter, luminescence, 16 h; 330,000 tested, 1.3% active; note: % of control where 0% means no effect; nearly all actives have a fitted effect of over 60% in size
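HEK293T cells expressing luciferase-tagged ELG1 were treated with compound or DMSO for 16 hr at 37°C. Luciferase activity was then read after 30 min with ONE-Glo at room temperature; rising signal flags genetic stress.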
NPC1 promoter act: qHTS Assay for NPC1 Promoter Activators | 320,000 tested, 2.4% active | Huh7 NPC1 promoter luciferase reporter, 24 h | AID 485313, 2010 | Potency, µM (highest dose often 9.22 µM), for inactives: top-dose activation, hits mostly activators; note: % of control where 0% means no effect; nearly all actives have a fitted effect of over 60% in size
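Luminescence read-out of NPC1 promoter-driven luciferase in stably transfected Huh7 cells; compounds delivered in DMSO and left 24 h at 37C, 5% CO2, qHTS titration format.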
Luc counter: Counterscreen for Luciferase (Kinase-Glo TM) Inhibition | 200,000 tested, 0.28% active | Potency, µM (series often up to 38.3 µM), without a hit: at the top dose activity change, negative = inhibition, most hits filed as inhibitors | Kinase-Glo luciferase, ATP luminescence, 8 min | AID 1379, 2008; note: % is set by controls: 0 for no effect and ±100 for the full control effect; nearly all actives have a fitted effect of over 60% in size
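Compound is pinned into ATP-containing buffer (10 uM ATP, imidazole pH 7.2, 7 mM MgCl2). Kinase-Glo luciferase reagent is then added. Light output is recorded following an 8-min room-temperature incubation.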
Rab9 promoter act: qHTS Assay for Rab9 Promoter Activators | AID 485297, 2010 | Huh7 Rab9 promoter-luciferase reporter, luminescence, 24 h | Potency, µM (highest dose often 9.22 µM), without a hit: at the top dose activation, negative = inhibition, usual class: activators | 320,000 tested, 2.8% active; note: % of control where 0% means no effect; nearly all actives have a fitted effect of over 60% in size
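Steps: seed 1500 Huh7 Rab9-luc cells per well, rest 2 h at 37 °C; add compound in DMSO; incubate 24 h; add luciferase reagent, 10 min ambient; read luminescence.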
FLuc modulator: qHTS profiling assay for firefly luciferase inhibitor/activator using purifed enzyme and Km concentrations of substrates (counterscreen for miR-21 project); Luciferin 4-monooxygenase (Photinus pyralis), P08659; purified FLuc, Km substrates, luminescence inhibition; Potency, µM (top dose mostly 57.5 µM), inactives show top-dose activity change, negative = inhibition, actives largely listed as inhibitors; 360,000 tested, 6.9% active;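 note: plate controls were vehicle for no effect and reference inhibitor for full effect; nearly all actives have a fitted effect of over 55% in size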
Target sequence (P08659 whole entry, looked up): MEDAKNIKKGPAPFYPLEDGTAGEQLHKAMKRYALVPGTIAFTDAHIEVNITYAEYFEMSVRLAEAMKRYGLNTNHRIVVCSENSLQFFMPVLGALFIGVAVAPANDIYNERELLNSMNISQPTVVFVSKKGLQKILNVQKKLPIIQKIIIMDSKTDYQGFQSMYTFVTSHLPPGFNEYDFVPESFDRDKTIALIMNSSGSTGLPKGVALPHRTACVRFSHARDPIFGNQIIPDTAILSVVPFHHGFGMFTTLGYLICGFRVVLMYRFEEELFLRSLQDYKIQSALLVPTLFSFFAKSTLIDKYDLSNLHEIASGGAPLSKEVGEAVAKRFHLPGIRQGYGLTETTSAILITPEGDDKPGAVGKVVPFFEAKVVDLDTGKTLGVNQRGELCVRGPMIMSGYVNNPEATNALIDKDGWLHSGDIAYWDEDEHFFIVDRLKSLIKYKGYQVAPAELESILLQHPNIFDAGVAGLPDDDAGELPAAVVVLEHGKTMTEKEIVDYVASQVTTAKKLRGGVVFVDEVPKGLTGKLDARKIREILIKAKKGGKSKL
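Purified P. pyralis luciferase, 10 nM final, with Km-level 10 uM D-luciferin and 10 uM ATP in 50 mM Tris acetate pH 7.5, 10 mM Mg acetate, 0.01% Tween-20, 0.05% BSA; 6-point qHTS titration about 60 µM downward; luminescence read.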
* hit, by the source's call; ? = inconclusive; . = no result given; [ ] = dose if it differs, or a comment. Hits are enriched below; roughly 7.3% of the tested compounds scored in any of these assays. Calls come from the whole dose curve; as a rule, active = well fitted curve in the direction sought with a large enough effect; inconclusive = small, poorly fitted or top-dose-only effect, or another doubt; inactive = no such curve, though single readings can be large; an effect the other way counts as inactive or inconclusive. Potency is the fitted concentration of half-maximal effect.

SMILES	SMN2 splice enh	ELG1 genotox	NPC1 promoter act	Luc counter	Rab9 promoter act	FLuc modulator
O=C(O)c1cc(NC(=O)c2ccccc2F)cc(NC(=O)c2ccccc2F)c1	.	2%	-2%	.	8%	0%
O=C(NCCc1ccccc1)c1ccc(-c2ccccc2C(F)(F)F)o1	9%	1%	-3%	-1%	-1%	?
O=C(NCc1ccc2c(c1)OCO2)c1cc(-c2ccc(Cl)cc2Cl)on1	-4%	-4%	2%	-1%	0%	12µM*
Clc1ccc(SCc2cc(-c3ccccc3)no2)cc1	-18%	-2%	14%	1%	21%	?
COC(=O)c1sccc1NC(=O)c1cccs1	.	2%	-4%	.	1%	6%
CCOc1ccccc1CNC(=O)c1ccc(Cn2c(=O)c3cccn3c3cccnc32)cc1	.	.	.	.	.	-9%
C/C(=N\NC(=O)c1nn(C)cc1Br)c1ccncc1	7%	-2%	9%	-13%	17%	-23%
COc1ccc2nccc(SCC(=O)O)c2c1	-5%[9.22 µM]	.	.	0%[7.66 µM]	.	.
COc1ccc2c(c1)/C(=N/OC(=O)c1cccs1)CCC2	-28%	14%	0%	-7%	-1%	27µM*
C[C@@H](CO)NC(=O)c1ccc2c3n(nc2c1)-c1ccc(Cl)cc1CO3	.	7.3µM*	1.4µM*	.	2.8µM*	3µM*
C=CCn1c(SCC(=O)c2cc(C)n(CC3CCCO3)c2C)nnc1-c1ccccc1 (configuration not stated)	-30%	-5%	-6%	-2%	5%	?
CCNC(=O)C1CCCN(c2nn3cc(-c4ccc(C)cc4)nc3s2)C1 (configuration not stated)	.	.	.	.	.	1.2µM*
CC1CCN(C(=O)COC(=O)c2n[nH]c3ccccc23)CC1	?	?	3.5µM*	0%	3.2µM*	?
COc1ccc(-c2cc3ncc(-c4ccccc4)c(N)n3n2)cc1	11µM*	?	1.4µM*	11µM*	1.8µM*	0.95µM*
Cc1ccc(NC(=O)c2cnn3c(C(F)F)cc(-c4ccccc4)nc23)cc1F	-15%	.	.	.	.	3%
Cn1c(/C(C#N)=C/c2ccncc2)nc2ccccc21	-6%	0%	-5%	-2%	-5%	-12%
CC(=O)CSc1ccc(-c2nc3ccccc3[nH]2)cn1	.	?	0.56µM*	.	0.71µM*	4.3µM*
COc1ccc(NC(=O)c2cc3ccc(O)cc3o/c2=N\O)cc1	.	?	?	.	28%	0.27µM*
Nc1ncnc2c1ncn2[C@@H]1O[C@H](CO)[C@H](O)[C@H]1O	3%	.	.	0%	.	.
O=C(CCc1nnc(Cc2cccc(C(F)(F)F)c2)o1)NCC(F)(F)F	9%	6%	0%	-3%	-3%	-10%
CC(=O)NC(=S)Nc1sc2c(c1C#N)CCCCC2	.	2.1µM*	2.5µM*	.	1.4µM*	1.5µM*
CCOC(=O)Cc1csc(NC(=O)c2ccc(Br)s2)n1	-6%	-9%	1%	-6%	12%	24µM*
N#Cc1cccc(NCC(=O)Nc2ccc3c(c2)OCCO3)c1	13µM*	2.3µM*	0.63µM*	1%	0.4µM*	6µM*
CC(C)C(=O)NC(=S)Nc1sc2c(c1C(N)=O)CCCC2	?	?	?	-2%	?	9.5µM*
COc1ccc(-c2ccc(=O)n(CC(=O)NCCc3ccccc3)n2)cc1	.	.	.	.	.	-9%
SMILES	SMN2 splice enh	ELG1 genotox	NPC1 promoter act	Luc counter	Rab9 promoter act	FLuc modulator
CCCCC/C=C\C\C=C/C=C/C=C/[C@@H](SCC(NC(=O)CCC(N)C(=O)O)C(=O)NCC(=O)O)[C@@H](O)CCCC(=O)O (some centres not stated)	9%	.	.	1%	.	.
Cc1cc(/C=C2\C(=N)N3N=CSC3=NC2=O)c(C)n1Cc1ccccc1	.	?	?	.	?	1.3µM*
CCNC(=O)c1ccc(NC(=O)CC2SC(N3CCCCC3)=NC2=O)cc1 (configuration not stated)	.	0%	0%	.	-2%	-3%
O=C(CS(=O)(=O)c1cccc2nsnc12)N1CCN(c2ccc(F)cc2)CC1	.	.	.	.	.	-1%
CCOc1cc(C(=O)NCc2nc(-c3cccc(C)c3)no2)cc(OCC)c1OCC	-5%	.	.	.	.	-7%
CCOc1ccc(/C=C2\SC(=S)N(CC(=O)N(CCO)C(C)(C)C)C2=O)cc1	-15%	-8%	0%	-4%	-2%	12µM*
O=C(Nc1ccc(Br)c(C(F)(F)F)c1)c1ccc(C(F)(F)F)cc1	.	-12%	2%	.	-3%	?
COc1ccc(Br)cc1CNC(=O)Cn1nc(C)n2c(cc3cc(F)ccc32)c1=O	4%	.	.	.	.	4%
Cc1ccc(NC(=O)c2c(NC(=O)C(F)(F)F)sc3c2CCCCC3)cc1	-43%	.	.	.	.	11µM*
Cc1ccccc1C(=O)N1CCc2cc(-c3nc(NC(=O)Cc4ccc5c(c4)OCO5)sc3C)ccc21	-64%	0%	-23%	0%	-20%	2%
CC(=O)Nc1ccc(C(=O)COC(=O)C2CC2)c(F)c1	.	?	?	.	24%	5.4µM*
C[C@H]1Cc2c(-c3ccccc3)nc3c(c2CO1)CN(C(=O)C1CCCCC1)CC3	8%[9.22 µM]	.	.	-3%[7.66 µM]	.	.
CC(C)c1ccc2nc(N)sc2c1	13µM*	-8%	1.6µM*	-1%	2µM*	6.7µM*
COC(=O)Nc1nc2c(s1)CCCC2	28%	?	16%	-2%	15%	-17%
COc1cc(/C=C/[N+](=O)[O-])ccc1OCc1cccc(C(=O)O)c1	1.3µM*	?	1µM*	-7%	1.3µM*	0.21µM*
Cn1cnc(S(=O)(=O)N2CCC(C(=O)Nc3ccc(Cl)c(C(F)(F)F)c3)CC2)c1	.	.	.	.	.	6%
Cc1noc(C)c1COC(=O)CCCc1nc2ccccc2s1	16%	3%	1%	0%	7%	-6%
O=C1c2ccccc2CN1CCSC(=S)N1CCOCC1	13µM*	?	3.5µM*	-4%	3.5µM*	12µM*
COc1ccc(CCC(=O)NC2CC(=O)N(c3ccc(F)cc3)C2)cc1 (configuration not stated)	.	.	.	.	.	-6%
O=S(=O)(O)c1cc(N=[N+]([O-])c2cc(S(=O)(=O)O)c3ccccc3c2)cc2ccccc12	-12%[9.22 µM]	.	.	-3%[7.66 µM]	.	.
N#CCc1nc(CSc2nc3ccccc3s2)cs1	25%	18µM*	29%	-10%	?	?
CC1CCN(c2nc3ccc(C(=O)NCCCN4CCCCC4)cc3s2)CC1	.	?	?	.	-40%	?
FC(F)Oc1ccc(/C=N/c2c(-c3ccc(OC(F)F)cc3)nc3n2CCS3)cc1	?	2%	-2%	3%	14%	9.5µM*
COC(=O)c1sc(-c2ccc(Cl)cc2)cc1NC(=O)CSCC(=O)O	.	0%	-1%	.	1%	13µM*
CCCN1Cc2cccc(C(=O)Nc3ccc4c(c3)OCCO4)c2C1=O	-1%	5%	-3%	-7%	10%	15µM*
O=C(NNC(=O)c1ccccc1Br)c1ccncc1	.	5%	-2%	.	6%	-5%
Cc1ccc(C(=O)Nc2ccc(-c3nc4ccccc4s3)cc2C)cc1C	28%	.	.	.	.	?
